Article PMC12136788
Numbering of substitutions follows the chain as printed. Whole data set: some 24,000 sequences, median “enrichment r” near 0.99, cut for the highest 2% near 3.7. The sample holds the highest values, similar sequences and a random draw of the others, so the mix is not that of the screen.

T1: UNK ZnF1-3 (human, UniProt Q9C0B0 31-174)
T1 sequence: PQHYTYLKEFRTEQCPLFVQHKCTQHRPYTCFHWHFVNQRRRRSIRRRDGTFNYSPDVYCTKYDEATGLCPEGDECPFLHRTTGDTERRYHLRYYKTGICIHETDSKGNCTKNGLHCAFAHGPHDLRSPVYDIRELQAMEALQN

B1: chrX:98862621:98862622:+_ENSMUSG00000034160_ENSMUST00000044475|mus_hu|mus_mus_mus_hu_False|18_68 (ssRNA)
RNA: GGGAGUUCUACAGUCCGACGAUCCUGCAUCUCCUUUAGAGUGUUUCCCAUAUUAGAGUAGGCAUCAGCAAAUGUAGGACUGAUUCGAAUAGCCUCCUUAUAAUGCAUCAGAGCUUCCUGCAGCUUGCCCUGCUGCUGCAGUACCAACAGAGGAUUGAGCAUCA
B2: chr4:43703020:43703021:+_ENSMUSG00000078716_ENSMUST00000107866|mus_mus|FALSE|FALSE (ssRNA)
RNA: GGGAGUUCUACAGUCCGACGAUCCACACUGCCAGCAAUGAGCAUGUGCCAAAUGCUGUGAAUGUAGAAGUAGUUGUCCCGAGUCUCCACGAAAGCAUACAGUAGAACGGCACUGCCAGCAAUCAGGCUGCCGGGACACAGGUACAACAGAGGAUUGAGCAUCA
B3: chr2:130910683:130910684:-_ENSG00000136699_ENST00000351288|hu_hu|motif|central (ssRNA)
RNA: GGGAGUUCUACAGUCCGACGAUCGGAACACAGAGCCGCCAUCUGUCCUGCAAAUCUGUGGUUGAUGGCAGACGACAGCCGGAAGAGUGUGCGGACCAAGCUGGCGAUCUCAUAGCUCCGGAUGGGCUGCAGCUCCGGGUCCCCCAACAGAGGAUUGAGCAUCA
B4: chr17:56552419:56552420:-_ENSMUSG00000013236_ENSMUST00000086828|mus_mus|mus_mus_mus_hu_False|18_58 (ssRNA)
RNA: GGGAGUUCUACAGUCCGACGAUCAAAAAAUACACUAUUUAAAAAAAAUGAAAUGUCACGGGAUACAGUUACACUGACACUAUUAAAAGAAAGCUGGAUUCUGGUCCCAGCCCAGUGGCAGGCAGGGGCAGAGCGGGGAGGAGCCAACAGAGGAUUGAGCAUCA
B5: chr5:145543945:145543946:-_ENSG00000133706_ENST00000545646|hu_hu|hu_hu_hu_mus_True|38_98 (ssRNA)
RNA: GGGAGUUCUACAGUCCGACGAUCCUGAACGGCCAGUGGCGGGAAAUAAUCAAGCCAGUGCUCUGCUUCAGAAAACUUCACUAUGUCGUCAUCAGAGAGGCCAAGGGAUUUCAUAAUGUCCCACUGGUACUUAGAAGAUCCUGCCAACAGAGGAUUGAGCAUCA
B6: chr17:56552419:56552420:-_ENSMUSG00000013236_ENSMUST00000086828|mus_mus|mus_mus_mus_hu_False|8_18 (ssRNA)
RNA: GGGAGUUCUACAGUCCGACGAUCAAAAAAUACACUAUUUAAAAAAAAUGAAAUGUCACGGGAUACAGUUACACUGAGAGUUUUAAAAGAAAGCUGGAUUCUGGUCCCAGCCCAGUGGCAGGCAGGGGAGUGCGGAAGAGGAGCCAACAGAGGAUUGAGCAUCA
B7: chr17:56552419:56552420:-_ENSMUSG00000013236_ENSMUST00000086828|mus_mus|mus_mus_mus_hu_False|18_18 (ssRNA)
RNA: B4 RNA with C77G, C79G, A81U
B8: chr17:56552419:56552420:-_ENSMUSG00000013236_ENSMUST00000086828|mus_mus|mus_mus_mus_hu_False|18_48 (ssRNA)
RNA: B4 RNA with C77G, C79G, A81U, G88A, G92A, C93U, U94A, G95A
B9: chr17:56552419:56552420:-_ENSMUSG00000013236_ENSMUST00000086828|mus_mus|mus_mus_mus_hu_False|1_18 (ssRNA)
RNA: B4 RNA with C77G, C79G, A81U, A138C, G139A, C143G
B10: chr17:56552419:56552420:-_ENSMUSG00000013236_ENSMUST00000086828|mus_mus|mus_mus_mus_hu_False|18_98 (ssRNA)
RNA: B4 RNA with U38A, U39A, C77G, C79G, A81U
B11: 57396971_57397091_122_5pUTR_ENSMUSG00000021938_ENSMUST00000022507|mouse|control|control (ssRNA)
RNA: GGGAGUUCUACAGUCCGACGAUCGCUUCAGGUUUCCUCUUAACAUCAUCUUAGCAAGUUCGCUUGGGAUGCUGGAUGAGGCCUAGACGUCAAGGUACACACGUCUCCACAUGUAUCUAUGGAAACGAAGCAAGGAAAGCCAGGCAACAGAGGAUUGAGCAUCA
B12: 79664557_79664677_4134_CDS_ENSG00000146247_ENST00000275034|human|control|control (ssRNA)
RNA: GGGAGUUCUACAGUCCGACGAUCACGGAAAGGCUCUGAAUCUUCACAUUGAAAUAUGAGAUUUAACAAUUCUUCACACUGUUUCUUCCAUGCUUGAAUAUCGUAAGACUGGGCUCUAUUACGUAAUCUUCUUCUAGGCUGAUGCAACAGAGGAUUGAGCAUCA
B13: chr2:113333244:113333245:+_ENSG00000125630_ENST00000417433|hu_hu|FALSE|FALSE (ssRNA)
RNA: GGGAGUUCUACAGUCCGACGAUCAACAUCAAGUUAAACAACAUCCAGUUUCACUUUGAUGUUCAUAGCUGCCAGUUCAGCUACAAAAUACCGAAAAACAUAAGGCACAGAAACAGUAUCGAUAGUGUCACUGCGACUACACAGCAACAGAGGAUUGAGCAUCA
B14: chr5:128440902:128440903:+_ENSG00000066583_ENST00000173527|hu_mus|hu_hu_hu_mus_True|88_98 (ssRNA)
RNA: GGGAGUUCUACAGUCCGACGAUCUUGAACGGUGCUGCCAAGACCUUUAGGGUAUUGUUCCGUUAUGAUAACUGGAAUCCCUAAGAUCCGAGCUCCUUGCAACAGUCUCUGUCCCACACUAAUGAUGUCCCCAAAGUAUUUGAUCAACAGAGGAUUGAGCAUCA
B15: chr2:9725471:9725472:-_ENSG00000134308_ENST00000238081|hu_hu|FALSE|FALSE (ssRNA)
RNA: GGGAGUUCUACAGUCCGACGAUCUGCCGCAUCACAUUCUUCUCCUGCACUGUCUGAUGUCCAAAGUGUUAGGUUGUCUCUAAGCAACUGCAUGAUGAGGGUGCUGUCUUUGUAUGAGUCUUCAUUCAGUGUAUCAAGUUCAGCCAACAGAGGAUUGAGCAUCA
B16: 27821128_27827609_1759_CDS_ENSMUSG00000022263_ENSMUST00000090247|mouse|control|control (ssRNA)
RNA: GGGAGUUCUACAGUCCGACGAUCGCCCUGGUGAUGAUGAAUGGCGUCUUCCAGGUCCUGCAGCUCCGAGGGAAGGUCUACUUCACCACAGGCCUUACACCACGAGUCCACGUUGCUCAUGUACUUCUCAGCCUUCUGGUGAAACAACAGAGGAUUGAGCAUCA

Each binder was assayed against T1, UNK ZnF1-3 (assay: nsRBNS (natural sequence RNA bind-n-seq); RBNS binding buffer (assumed for nsRBNS): 25 mM Tris pH 7.5, 150 mM KCl, 3 mM MgCl2, 0.01% Triton X-100, 500 ug/ml BSA, 20 U/ml SUPERase-In, 4 C; UNK is unkempt and MSI1 is Musashi-1; names of the RNAs are library labels; protein concentration not given here; high values mean tight binding).
Work on B1 yielded a binding signal of 1.07 enrichment R. B2 was tested, and the binding signal was 0.899 enrichment R. With B3 the binding signal was 0.907 enrichment R. With B4 the binding signal was 5.2 enrichment R. With B5 the binding signal was 1.21 enrichment R. With B6 the binding signal was 3.69 enrichment R. B7 gave a binding signal of 3.38 enrichment R. B8 was tested, and the binding signal was 7.31 enrichment R. B9 showed a binding signal of 3.35 enrichment R. Work on B10 yielded a binding signal of 6.3 enrichment R. Work on B11 yielded a binding signal of 0.72 enrichment R. Binder B12 has a binding signal of 1.11 enrichment R. For B13, the binding signal was 0.877 enrichment R. B14 was tested, and the binding signal was 0.627 enrichment R. With B15 the binding signal was 0.929 enrichment R. For B16, the binding signal was 0.482 enrichment R.
